Bioassay records: PubChem BioAssay, The Scripps Research Institute Molecular Screening Center
SRC2 inh: inhibits human steroid receptor coactivator 2 | Q15596 | HEK293 GAL4-SRC2 luciferase reporter, luminescence | inhibition, % at 9 µM | 370,000 compounds, 0.17% hits;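 active means inhibition above the mean inhibition of all tested compounds plus 3 SD, set per campaign, cut at about 52% in these data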;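 further: 0% = DMSO treated cells and 100% = cells given Gossypol at 36 µM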
NCOA1 inh: inhibitors of human steroid receptor coactivator 1 (SRC1). Q15788. 360,000 compounds, 0.12% hits. inhibition, % at 3.6 µM. HEK293 GAL4-SRC1 luciferase reporter, luminescence;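 active means inhibition above the campaign mean plus 3 SD, with each screening campaign given its own cutoff, cut at about 60% in these data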;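 further: 0% = DMSO treated cells and 100% = gossypol at 36 µM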
NR5A2 inv ag: NR5A2 inverse agonism in reporter assay; HEK293T StAR-luciferase reporter, LRH-1 transfected, 24 h; inhibition, % at 3.6 µM; 360,000 compounds, 0.13% hits;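 active means inhibition above the mean inhibition of all tested compounds plus 3 SD, cut at about 73% in these data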;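 further: 0% = DMSO wells and 100% = reporter-only cells lacking LRH-1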
GalR3 antag: antagonists of human GalR3 | 360,000 compounds, 0.44% hits | HEK293 GalR3-CNG cAMP membrane potential fluorescence; galR3 body fused to GalR1 C-terminus | O60755 | AID 651719 | inhibition, % at 3 µM;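 active means inhibition above the screen-wide average plus 3 SD, cut at about 13% in these data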;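 further: forskolin and galanin both at EC90 stimulate the cells; cAMP rise reported by CNG channel membrane potential dye signal; 0% = forskolin plus galanin with DMSO and 100% = forskolin alone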
NR2F2 inh: NR2F2 (human) inhibition, primary screen. P24468. HEK293T NGFI-A luciferase reporter, luminescence. inhibition, % at 8.6 µM. 370,000 compounds, 0.7% hits;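 active means inhibition above a per-plate cutoff, mean inhibition of test wells between control levels plus 3 SD, cut at about 38% in these data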;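 further: cells cotransfected with COUP-TFII expression vector driving the NGFI-A reporter; 0% = median of COUP-TF2 test wells and 100% = reporter-only cells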
Target sequence (P24468 whole entry, looked up): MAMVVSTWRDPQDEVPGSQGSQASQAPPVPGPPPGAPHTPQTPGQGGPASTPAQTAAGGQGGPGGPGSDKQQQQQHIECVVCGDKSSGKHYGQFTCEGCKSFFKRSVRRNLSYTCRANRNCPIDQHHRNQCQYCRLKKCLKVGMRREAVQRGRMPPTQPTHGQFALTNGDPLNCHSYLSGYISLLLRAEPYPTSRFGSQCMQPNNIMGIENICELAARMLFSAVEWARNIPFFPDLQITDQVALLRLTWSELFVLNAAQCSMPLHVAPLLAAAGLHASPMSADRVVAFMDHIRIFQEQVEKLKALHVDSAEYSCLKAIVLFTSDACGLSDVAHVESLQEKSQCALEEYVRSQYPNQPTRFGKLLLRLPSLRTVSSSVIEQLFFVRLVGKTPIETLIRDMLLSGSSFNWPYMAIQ
SRC3 inh: inhibitors of human steroid receptor coactivator 3 (SRC3). Q9Y6Q9. HEK293 GAL4-SRC3 luciferase reporter, luminescence. inhibition, % at 3.6 µM. 360,000 compounds, 0.17% hits;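 active means inhibition above a per-campaign cutoff, the mean of all compounds plus 3 SD, cut at about 60% in these data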;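 further: 0% = DMSO-treated cells and 100% = gossypol-treated cells at 36 µM; higher means less SRC3-driven luciferase light from the GAL4 reporter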
GalR3 conf: GalR3 (human) antagonism, confirmation; inhibition, % at 3 µM; HEK293 GalR3 CNG cAMP biosensor, membrane potential fluorescence; galR3 fused to GalR1 carboxy tail; challenged with forskolin and galanin at EC90; shares compounds with GalR3 antag; 1,600 compounds, 59% hits;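 active means inhibition above the primary screen's cutoff, the mean inhibition of all screened compounds plus 3 SD, cut at about 13% in these data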;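 further: 0% = forskolin plus galanin and 100% = forskolin alone with DMSO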
CNG parental: acts as nonspecific agonist in parental HEK-CNG cells; shares compounds with GalR3 antag; activation, % at 3 µM; 1,600 compounds, 10% hits; HEK293-CNG parental cells, cAMP membrane potential fluorescence; normalised: DMSO wells 0%, forskolin wells 100%; AID 652268; in the data active means activation above about 1.3%
Gal4-VP16 ctr: inhibits VP16 reporter, flagging COUP-TFII antagonist hits; shares compounds with NR2F2 inh; HEK293 Gal4-VP16 luciferase reporter, luminescence; inhibition, % at 8.5 µM; 2,500 compounds, 25% hits; in the data active means inhibition above about 13%
NR2F2 inh conf: confirmation of human COUP-TFII (NR2F2) inhibitors; inhibition, % at 8.5 µM; 2,500 compounds, 45% hits; HEK293 NGFI-A luciferase reporter, luminescence; AID 687008; shares compounds with NR2F2 inh;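 active means mean inhibition over three repeats above a set limit taken from the earlier primary screen, cut at about 38% in these data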;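 further: 100% = cells given the luciferase reporter alone without the COUP-TF2 vector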
An asterisk follows results filed as active; nt = no result given. Sampled rows, rich in hits. Any-hit rate of the full collection: about 1.1%.

SMILES	SRC2 inh	NCOA1 inh	NR5A2 inv ag	GalR3 antag	NR2F2 inh	SRC3 inh	GalR3 conf	CNG parental	Gal4-VP16 ctr	NR2F2 inh conf
COC(=O)[C@]12C[C@H](CC(=O)NCc3ccc(C)o3)C(=O)N(CCC3=CCCCC3)C1=C[C@H](C(C)C)O[C@@H]2C1CC1	31	nt	nt	nt	10	nt	nt	nt	nt	nt
O=C(NNc1ccnc2cc(Cl)ccc12)C1CCCCC1	17	26	36	27*	57*	20	112*	0	13*	65*
Cn1nc(C(C)(C)C)cc1C(=O)NCc1ccc2c(c1)OCO2	15	7	42	105*	60*	15	108*	-1	-7	50*
CC(C)CC[n+]1ccccc1/C=C/c1ccc(N(C)C)cc1	16	57	91*	31*	86*	76*	47*	16*	26*	85*
COC(=O)N1C[C@H](OC(=O)c2ccc(-c3ccccc3)cc2)[C@H]2C[C@@H]1c1ccccc1O2	17	nt	nt	-5	-4	nt	nt	nt	nt	nt
N#CC(C#N)=C(Nc1ccc(F)cc1)SCc1cccc(Br)c1	21	50	60	92*	52*	52	100*	0	4	38*
COc1cc(CCCN2C(N)=NC[C@@H]2c2ccccc2)cc(OC)c1OC	4	-2	6	nt	10	-17	4	0	nt	nt
CNc1ccccc1C(C)(C)c1cc(-c2ccc(F)cc2)no1	1	11	17	49*	45*	26	69*	0	2	31
COCC1CCCN(C(=O)c2cc(COc3ccc4ncccc4c3)on2)C1 (stereo unspecified)	15	4	42	100*	67*	12	125*	0	-4	60*
O[C@H](COc1ccc(OC(F)(F)F)cc1)CN1CCC(C(O)(c2ccccc2)c2ccccc2)CC1	-4	nt	nt	nt	9	nt	nt	nt	nt	nt
C=CCn1c(SCC(=O)C(C)(C)C)nnc1-c1ccc(Cl)cc1	-27	nt	nt	nt	-1	nt	nt	nt	nt	nt
CC(C)Cn1c(N)c(C(=O)COC(=O)/C=C/c2ccccc2)c(=O)n(C)c1=O	13	0	17	16*	45*	3	86*	0	7	36
CC(C)[C@@H]1OC(=O)[C@@H]2CCCN2C(=O)[C@H](C)OC(=O)[C@H](C)[C@@H](C(C)C)NC(=O)[C@@H]2CCCN2C(=O)[C@H]([C@H](C)Cc2ccccc2)NC(=O)[C@@H]2CCCN2C(=O)[C@@H](C(C)C)N(C)C1=O	nt	nt	nt	nt	8	nt	nt	nt	nt	nt
Cc1ccc(NC(=O)COc2ccc(N(C)C(=O)C(C)(C)C)cc2)cc1S(=O)(=O)N1CCCCC1	15	10	25	93*	74*	10	105*	-1	3	54*
COc1ccc(OC)c(C2=Nn3c(nnc3C3CCCCC3)SC2)c1	-4	3	34	-2	6	11	nt	nt	nt	nt
CN(Cc1ccccc1)CC(O)COc1ccc(CNCCc2cccnc2)cc1 (stereo unspecified)	-6	7	-6	6	8	22	nt	nt	nt	nt
C[C@@H]1CN([C@H](C)CO)C(=O)c2cc(NC(=O)Nc3ccccc3)ccc2O[C@@H](C)CCCCO[C@H]1CN(C)S(=O)(=O)c1ccc(F)cc1	nt	nt	nt	nt	15	nt	nt	nt	nt	nt
O=C(OC(c1ccccc1)c1nccc2ccccc12)c1cccc([N+](=O)[O-])c1 (stereo unspecified)	-29	-57	-6	-7	-5	-25	nt	nt	nt	nt
O=C(NC1CCCCCCC1)c1cc(COc2ccc3ncccc3c2)on1	31	24	42	68*	62*	35	92*	1	2	63*
CC1(C)CC2(CC(c3ccccc3)Oc3cc(O)ccc32)NC(=S)N1 (stereo unspecified)	5	-8	15	-1	-7	10	nt	nt	nt	nt
Cc1cc(C)cc(OCC(O)CN2CCC(CN3C(=O)c4cccc5cccc(c45)C3=O)CC2)c1 (stereo unspecified)	31	-9	6	28*	73*	11	21*	8.2*	7	40*
O=S(=O)(CC1NCCc2ccccc21)NCCc1ccccc1 (stereo unspecified)	-17	nt	nt	nt	-1	nt	nt	nt	nt	nt
Cc1ccc(NC(=O)COC(=O)CCc2c[nH]c3ccccc23)cc1	-6	-4	10	-5	4	13	nt	nt	nt	nt
CCc1ccc(CN(C)C(=O)c2cc(COc3cccc4cnccc34)on2)cc1	18	14	37	14*	66*	34	84*	1	-7	57*
Cc1ccc(CN2CCN(Cc3ccc(-n4cccn4)cc3)CC2CCO)cc1 (stereo unspecified)	13	-2	2	-7	7	20	nt	nt	nt	nt
SMILES	SRC2 inh	NCOA1 inh	NR5A2 inv ag	GalR3 antag	NR2F2 inh	SRC3 inh	GalR3 conf	CNG parental	Gal4-VP16 ctr	NR2F2 inh conf
Cc1cc(C)n(-c2ccc(C(=O)Nc3ccc(S(=O)(=O)NCc4ccco4)cc3)cc2)n1	12	33	25	71*	75*	12	61*	-1	24*	71*
COc1ccc(OC)c(CCNC(=O)Cn2nc(C)c3c(C)n(-c4ccc(C)cc4)nc3c2=O)c1	7	23	52	33*	67*	30	98*	0	5	73*
Cc1cc(CNC(=O)c2cccc([N+](=O)[O-])c2C)c2ccccc2n1	27	30	39	33*	64*	34	53*	0	4	55*
Cc1sc2ncnc(NCC3COc4ccccc4O3)c2c1C (stereo unspecified)	24	26	42	100*	76*	30	105*	0	-3	62*
CCN1/C(=C/c2ccc3cc(C)ccc3[n+]2CC)Sc2cc(C)c(C)cc21	30	32	68	51*	78*	56	58*	9.7*	8	64*
COc1cc2c(cc1OC)C(c1c(-c3c(Cl)cccc3Cl)noc1C)=NCC2	-12	11	-8	-3	14	-13	nt	nt	nt	nt
Cc1c(C(=O)NCc2ccc(C(C)C)cc2)sc(=O)n1Cc1ccc(S(=O)(=O)N(C)C)cc1	-1	20	32	37*	68*	31	28*	0	7	64*
COC(=O)Cn1c2ccc(Cl)cc2c2nc(C)sc21	-15	-12	-8	-3	15	23	nt	nt	nt	nt
COc1cccc(COc2cc3ccccc3nc2C)c1	-8	3	28	92*	59*	-3	103*	0	-63	41*
O=C(c1cc(COc2ccc3ncccc3c2)on1)N1CCC(O)CC1	-22	-15	-7	-3	24	-19	nt	nt	nt	nt
